Measurements: PubChem BioAssay
For part of these data: Measured potencies and affinities stand elsewhere. Active and inactive are the calls of the source.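 Rule for the calls, unless noted: active = fluorescence ratio normalized to control raised more than 50% in primary screen plus both repeat runs; inactive = the rest.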

Assays:
[1] = tested on: TRPC4 beta (transient receptor potential cation channel C4), mouse; assay: TRPC4 cation channel opening, retest – cell-based, Fluo4 calcium, HEK293 TRPC4beta/mu-opioid, duplicates, 10 µM, confirmation (AID 2426); conditions: Fluo4 calcium fluorescence, at 10 µM; active compounds read high;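 for activation: percent rise of integrated ratio over buffer wells lacking compound which define 0%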
[2] = tested on: transient receptor potential cation channel C4 beta (TRPC4), mouse; assay: TRPC4 cation channel opening, second retest – cell-based, second round, Fluo4, HEK293 TRPC4beta/mu-opioid, 1 µM, confirmation (AID 2461;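 active = primary screen active and over 50% activation in each of two duplicate runs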); conditions: Fluo4 calcium fluorescence, at 1 µM; active compounds read high
[3] = tested on: TRPC4 (transient receptor potential cation channel C4 beta), mouse; assay: potentiation of DAMGO EC20 TRPC4 response – cell-based, second round, Fluo-4, HEK293 TRPC4beta/mu-opioid, 1 µM, confirmation (AID 2554;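 active = primary screen hit whose fluorescence ratio, in both repeats, exceeds the weak agonist control mean by 3 SD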); conditions: DAMGO EC20, Fluo-4 calcium flux, at 1 µM; active compounds read high
[4] = tested on: TRPC4 beta (transient receptor potential cation channel C4), mouse; assay: potentiation of DAMGO EC20 TRPC4 response – cell-based, Fluo-4, HEK293 TRPC4beta/mu-opioid, confirmation (AID 2555;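 active = primary screen hit whose calcium fluorescence ratio, in both repeats, exceeds the weak agonist control mean by 3 SD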); conditions: DAMGO EC20, Fluo-4 calcium flux, at 10 µM; active compounds read high
[5] = biological target: Short transient receptor potential channel 4 (Mus musculus) (UniProt Q9QUQ5); assay: blockers of DAMGO-evoked TRPC4 calcium flux – cell-based, Fluo4, HEK293 TRPC4beta/mu-opioid, confirmation (AID 2636;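 active = calcium signal cut by more than 3 SD below the full-agonist control yet still positive, in both repeats and the earlier primary screen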); conditions: at 10 µM; active compounds read high
[6] = biological target: Short transient receptor potential channel 4 (Mus musculus) (UniProt Q9QUQ5); assay: blockers of DAMGO-evoked TRPC4 calcium flux – cell-based, second round, Fluo4, HEK293 TRPC4beta/mu-opioid, 1 µM, confirmation (AID 2637;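 active = calcium signal ratio cut to more than 3 SD under the fully stimulated control mean yet still positive, in both repeats and the primary screen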); conditions: at 1 µM; active compounds read high
[7] = biological target: Short transient receptor potential channel 4 (Mus musculus) (UniProt Q9QUQ5); assay: calcium entry via TRPC4 opening agents – cell-based, HEK293 TRPC4/mu-opioid, Fluo-4 calcium, dose response (AID 434937;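 active = primary screen activator hit with a dose response curve and TRPC4 channel activation at any tested dose; inactive = no activation, no dose response, or not a primary hit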)
[8] = biological target: Short transient receptor potential channel 4 (Mus musculus) (UniProt Q9QUQ5); assay: potentiation of DAMGO-evoked TRPC4 calcium signal – cell-based, HEK293 TRPC4/mu-opioid, Fluo-4 calcium, EC20 DAMGO, dose response (AID 434941;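 active = earlier screen potentiator hit that boosts the TRPC4 ion channel at some dose, with a dose response; inactive = no potentiation, no dose response, or not a prior hit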;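 note: calcium entry triggered by an EC20 dose of DAMGO at the co-expressed mu-opioid receptor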)
[9] = biological target: Short transient receptor potential channel 4 (Mus musculus) (UniProt Q9QUQ5); assay: block of DAMGO-driven TRPC4 calcium entry – cell-based, HEK293 TRPC4/mu-opioid, Fluo-4 calcium, dose response (AID 434942;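 active = primary screen inhibitor hit that blocks the TRPC4 channel at some tested dose, yielding a dose curve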)
[10] = biological target: Short transient receptor potential channel 6 (Mus musculus) (UniProt Q61143); assay: TRPC6 blockade by TRPC4 inhibitor hits – cell-based, HEK293, membrane potential dye, duplicate, selectivity assay for TRPC4 inhibitor project, confirmation (AID 434948;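 active = active in primary screen and both duplicates, each dropping signal beyond three positive-control SD with fluorescence still positive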); conditions: HEK293 TRPC6, membrane potential dye fluorescence, at 10 µM, stimulated with maximal-effect acetylcholine; active compounds read high
[11] = biological target: Short transient receptor potential channel 6 (Mus musculus) (UniProt Q61143); assay: TRPC6 opening by TRPC4 activator hits – cell-based, HEK293, membrane potential dye, duplicate, selectivity assay for TRPC4 activator project, confirmation (AID 434950;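 active = membrane potential signal rise above negative control mean plus 3 SD in both duplicates, also active in the earlier TRPC4 screen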;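 for activation: 0% = buffer only wells and 100% = acetylcholine maximal-effect wells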); conditions: HEK293 TRPC6, membrane potential fluorescence, at 10 µM; activation: active compounds read high; outcome: activation
[12] = biological target: Short transient receptor potential channel 6 (Mus musculus) (UniProt Q61143); assay: positive modulators of mouse TRPC6 channel – HEK293 cells, membrane potential dye, duplicate, selectivity assay for TRPC4 potentiator project, confirmation (AID 434952;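 active = compound raising the membrane signal above positive-control mean plus 3 SD in both repeats, and a primary screen hit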); conditions: HEK293 TRPC6, membrane potential dye fluorescence, at 10 µM, maximal acetylcholine added after compound; active compounds read high
[13] = biological target: Short transient receptor potential channel 4 (Mus musculus) (UniProt Q9QUQ5); assay: calcium flux activators in TRPC4/5HT1a cells, counter-screen for TRPC4 activator project, cell-based, second counter screen, HEK293 TRPC4/5HT1a, Fluo-4 (AID 434977;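 active = calcium signal rise above buffer-control mean plus 5 SD in both duplicates, and also a hit in the primary screen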); conditions: Fluo-4 calcium flux, at 10 µM; active compounds read high
[14] = serotonin-gated TRPC4 signal block – cell-based, second counter screen, HEK293 TRPC4/5HT1a, Fluo-4, counter-screen for TRPC4 inhibitor project, confirmation (AID 434978;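 active = primary screen active whose calcium signal fell more than 3 SD beyond the full-serotonin control mean in both duplicate plates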;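 note: serotonin given first at submaximal then at maximal dose after compound preincubation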); conditions: Fluo-4 calcium flux, at 10 µM, serotonin added to trigger calcium flux; active compounds read high
[15] = tested on: TRPC4 (mouse), co-expressed with 5HT1a in HEK293; assay: enhancement of serotonin-evoked TRPC4 response – cell-based, second counter screen, HEK293 TRPC4/5HT1a, Fluo-4, counter-screen for TRPC4 potentiator project, confirmation (AID 434979;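 active = signal rise over 3 SD above mean of control wells given weak agonist, in both repeats and first screen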); conditions: Fluo-4 calcium flux, at 10 µM, serotonin added at its EC20 dose; active compounds read high
[16] = nonspecific calcium rise without TRPC4 – cell-based, HEK293 mu-opioid receptor line, counter-screen for TRPC4 activator project, confirmation (AID 449723;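 active = hit in primary screen, with calcium signal over 5 SD above buffer well mean in both duplicates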;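 note: counter screen cells carry the mu-opioid receptor alone and lack TRPC4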); conditions: HEK293 mu-opioid cells, Fluo-4 calcium fluorescence, at 10 µM; active compounds read high
[17] = nonspecific potentiation of DAMGO calcium response – cell-based, HEK293 mu-opioid receptor line, counter-screen for TRPC4 allosteric potentiator project, confirmation (AID 449724;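 active = calcium signal rise more than 3 SD above the low-dose agonist control mean, in both duplicate plates and the primary screen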); conditions: HEK293 mu-opioid receptor cells, Fluo-4 calcium flux, at 10 µM, compound added before EC20 DAMGO stimulus; active compounds read high

Chain of Short transient receptor potential channel 4 (Mus musculus) (Q9QUQ5 whole entry, looked up): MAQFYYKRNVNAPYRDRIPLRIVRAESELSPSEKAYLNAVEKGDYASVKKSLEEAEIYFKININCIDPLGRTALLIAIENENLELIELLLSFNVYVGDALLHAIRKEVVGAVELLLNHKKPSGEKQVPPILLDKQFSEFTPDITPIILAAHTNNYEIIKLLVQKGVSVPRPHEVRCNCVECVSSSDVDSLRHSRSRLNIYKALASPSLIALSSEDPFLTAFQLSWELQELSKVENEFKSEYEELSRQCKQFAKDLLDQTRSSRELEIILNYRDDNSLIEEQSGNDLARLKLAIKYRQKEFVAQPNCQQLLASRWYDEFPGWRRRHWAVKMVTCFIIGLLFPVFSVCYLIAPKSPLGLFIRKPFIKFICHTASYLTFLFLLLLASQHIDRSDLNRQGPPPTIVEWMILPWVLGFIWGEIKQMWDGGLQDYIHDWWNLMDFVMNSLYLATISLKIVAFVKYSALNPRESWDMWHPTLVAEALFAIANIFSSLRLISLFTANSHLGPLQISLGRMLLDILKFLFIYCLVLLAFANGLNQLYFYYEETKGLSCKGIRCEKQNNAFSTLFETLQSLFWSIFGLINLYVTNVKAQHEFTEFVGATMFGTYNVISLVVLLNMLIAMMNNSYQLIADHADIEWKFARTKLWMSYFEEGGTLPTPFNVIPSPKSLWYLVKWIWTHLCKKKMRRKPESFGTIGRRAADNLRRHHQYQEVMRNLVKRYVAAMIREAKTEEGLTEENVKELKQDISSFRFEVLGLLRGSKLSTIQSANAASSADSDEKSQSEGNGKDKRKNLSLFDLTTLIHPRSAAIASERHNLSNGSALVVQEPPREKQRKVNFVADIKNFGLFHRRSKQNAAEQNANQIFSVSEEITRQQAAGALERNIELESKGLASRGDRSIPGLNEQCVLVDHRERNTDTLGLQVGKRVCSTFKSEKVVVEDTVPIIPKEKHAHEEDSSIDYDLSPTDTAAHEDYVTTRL
Chain of Short transient receptor potential channel 6 (Mus musculus) (Q61143 whole entry, looked up): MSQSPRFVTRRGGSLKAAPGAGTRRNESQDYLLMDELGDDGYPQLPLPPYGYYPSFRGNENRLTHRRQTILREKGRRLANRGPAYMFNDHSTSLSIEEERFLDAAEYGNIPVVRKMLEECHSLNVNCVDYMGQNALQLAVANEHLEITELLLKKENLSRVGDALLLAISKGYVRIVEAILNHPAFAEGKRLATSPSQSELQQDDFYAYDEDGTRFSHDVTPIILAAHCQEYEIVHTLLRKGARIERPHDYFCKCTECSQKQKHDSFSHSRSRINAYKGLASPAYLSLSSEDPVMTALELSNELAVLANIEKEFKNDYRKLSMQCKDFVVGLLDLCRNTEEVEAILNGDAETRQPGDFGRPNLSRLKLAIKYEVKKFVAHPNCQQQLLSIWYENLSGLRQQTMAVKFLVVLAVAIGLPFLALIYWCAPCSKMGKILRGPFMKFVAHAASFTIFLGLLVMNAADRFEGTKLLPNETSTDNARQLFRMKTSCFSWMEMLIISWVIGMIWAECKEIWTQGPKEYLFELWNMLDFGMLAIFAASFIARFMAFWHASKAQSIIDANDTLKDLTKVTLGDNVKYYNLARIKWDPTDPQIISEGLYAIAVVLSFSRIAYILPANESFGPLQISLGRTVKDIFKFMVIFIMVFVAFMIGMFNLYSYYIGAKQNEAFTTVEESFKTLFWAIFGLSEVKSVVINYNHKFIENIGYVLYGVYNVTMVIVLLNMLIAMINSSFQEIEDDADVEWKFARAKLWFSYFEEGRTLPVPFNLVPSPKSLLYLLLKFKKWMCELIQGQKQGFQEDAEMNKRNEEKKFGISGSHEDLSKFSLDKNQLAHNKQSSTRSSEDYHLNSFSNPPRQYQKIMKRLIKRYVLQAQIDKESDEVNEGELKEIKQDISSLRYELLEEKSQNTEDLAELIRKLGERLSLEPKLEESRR

CN(Cc1ccccc1)C(=O)c1oc(=O)c2ccccc2c1-c1ccccc1
active: potentiation [15] 9.58%
inactive: outcome [1] | outcome [2] | outcome [3] | outcome [4] | outcome [5] | outcome [6] | outcome [7] | outcome [8] | outcome [9] | outcome [10] | outcome [11] | outcome [12] | outcome [13] | outcome [14] | outcome [16] | outcome [17]

Cc1ccc(CC(=O)NCC(c2ccco2)N(C)C)cc1C (stereo not given)
inactive: outcome [1] | outcome [2] | outcome [3] | outcome [4] | outcome [5] | outcome [6] | outcome [7] | outcome [8] | outcome [9] | outcome [10] | outcome [11] | outcome [12] | outcome [13] | outcome [14] | outcome [15] | outcome [16] | outcome [17]

O=C(Cc1cccs1)Nc1nc(-c2ccc(F)cc2F)cs1
inactive: outcome [1] | outcome [2] | outcome [5] | outcome [6] | outcome [7] | outcome [8] | outcome [9] | outcome [10] | outcome [11] | outcome [12] | outcome [13] | outcome [14] | outcome [16] | outcome [17]
active: potentiation [3] 24% | potentiation [4] 65% | potentiation [15] 91.9%

COc1ccc(Cc2noc(CN(C)CC3CCN(Cc4ccccc4)CC3)n2)cc1OC
inactive: outcome [1] | outcome [2] | outcome [3] | outcome [4] | outcome [5] | outcome [6] | outcome [7] | outcome [8] | outcome [9] | outcome [10] | outcome [11] | outcome [12] | outcome [13] | outcome [14] | outcome [15] | outcome [16] | outcome [17]

CSCC(C)N1CCC(CO)(CCCc2ccccc2)CC1 (stereo not given)
inactive: outcome [1] | outcome [2] | outcome [3] | outcome [4] | outcome [5] | outcome [6] | outcome [7] | outcome [8] | outcome [9] | outcome [10] | outcome [11] | outcome [12] | outcome [13] | outcome [14] | outcome [15] | outcome [16] | outcome [17]

c1ccc(C(c2nnnn2C2CCCC2)N2CCN(c3ccccc3)CC2)cc1 (stereo not given)
inactive: outcome [1] | outcome [2] | outcome [3] | outcome [4] | outcome [5] | outcome [6] | outcome [7] | outcome [8] | outcome [9] | outcome [10] | outcome [11] | outcome [12] | outcome [13] | outcome [14] | outcome [15] | outcome [16] | outcome [17]

CCOC(=O)c1sc2nc(CC(=O)OC)nc(NCc3ccc(F)cc3)c2c1C
inactive: outcome [1] | outcome [2] | outcome [3] | outcome [4] | outcome [5] | outcome [6] | outcome [7] | outcome [8] | outcome [9] | outcome [10] | outcome [11] | outcome [12] | outcome [13] | outcome [14] | outcome [15] | outcome [16] | outcome [17]

Cc1cc(OCCN2CCCCC2)nc2ccccc12
active: potentiation [15] 13.7%
inactive: outcome [1] | outcome [2] | outcome [3] | outcome [4] | outcome [5] | outcome [6] | outcome [7] | outcome [8] | outcome [9] | outcome [10] | outcome [11] | outcome [12] | outcome [13] | outcome [14] | outcome [16] | outcome [17]

CC(C)Oc1ccc(CCC(=O)NNC(=S)NCc2ccccc2)cc1
inactive: outcome [1] | outcome [2] | outcome [3] | outcome [4] | outcome [5] | outcome [6] | outcome [7] | outcome [8] | outcome [9] | outcome [10] | outcome [12] | outcome [13] | outcome [14] | outcome [15] | outcome [16] | outcome [17]
active: activation [11] 37.5%

CC(C)Cc1nc(N2CCN(C(=O)C(C)C)CC2)c(C#N)c2c1CCC2
active: potentiation [4] 33%
inactive: outcome [1] | outcome [2] | outcome [3] | outcome [5] | outcome [6] | outcome [7] | outcome [8] | outcome [9] | outcome [10] | outcome [11] | outcome [12] | outcome [13] | outcome [14] | outcome [15] | outcome [16] | outcome [17]

O=C(Nc1c(F)cc(F)cc1Br)c1cc(-c2ccc(O)cc2)on1
inactive: outcome [1] | outcome [2] | outcome [3] | outcome [4] | outcome [5] | outcome [6] | outcome [7] | outcome [8] | outcome [9] | outcome [10] | outcome [11] | outcome [12] | outcome [13] | outcome [14] | outcome [15] | outcome [16] | outcome [17]

COc1ccc(/C=C2/SC(=S)N(NS(=O)(=O)c3ccc(C)cc3)C2=O)cc1
inactive: outcome [1] | outcome [2] | outcome [3] | outcome [4] | outcome [5] | outcome [6] | outcome [7] | outcome [8] | outcome [9] | outcome [10] | outcome [11] | outcome [12] | outcome [13] | outcome [14] | outcome [15] | outcome [16] | outcome [17]

CCN(CC)c1ccc(CNc2nc3ccccc3n2CCN2CCCCC2)cc1
active: activation [1] 109%
inactive: outcome [2] | outcome [3] | outcome [4] | outcome [5] | outcome [6] | outcome [7] | outcome [8] | outcome [9] | outcome [10] | outcome [11] | outcome [12] | outcome [13] | outcome [14] | outcome [15] | outcome [16] | outcome [17]

COc1cc2cc(C)c(SCC(=O)N3CCN(C(=O)c4ccco4)CC3)nc2cc1OC
inactive: outcome [1] | outcome [2] | outcome [3] | outcome [4] | outcome [5] | outcome [6] | outcome [7] | outcome [8] | outcome [9] | outcome [10] | outcome [11] | outcome [12] | outcome [13] | outcome [14] | outcome [15] | outcome [16] | outcome [17]

CCCn1c(N)c(C(=O)CSc2n[nH]c(-c3ccc(C)cc3)n2)c(=O)[nH]c1=O
inactive: outcome [1] | outcome [2] | outcome [3] | outcome [4] | outcome [5] | outcome [6] | outcome [7] | outcome [8] | outcome [9] | outcome [10] | outcome [11] | outcome [12] | outcome [13] | outcome [14] | outcome [15] | outcome [16] | outcome [17]
